Experimental data reported in the supplement of paper PMC12494721.
Counter-ions that a name gives are not always drawn.

Each compound was assayed on Klebsiella aerogenes DSM 30053 (assay: fold change of Putrescine concentration vs plate DMSO controls (fold change (ratio)); higher = more amine produced, active = hit call of the paper (significant change in both replicates, either direction)). Settings: incubation time: 27 h, anaerobic, 37 °C;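 for the amine columns active = adjusted P below 0.05 in both replicates with a change the same way and a mean fold change under 0.8 or over 1.25; inactive = the rest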.
How it was run: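 In 80 µL wells, cultures of four gut bacterial strains in mGAM started at OD 0.1 before a 1:1 dilution and grew anaerobically at 37 °C for 27 h. Compounds were added to 20 µM final, except sweeteners at 50 µM final. After extraction of whole cultures with cold acetonitrile/methanol plus 0.1% formic acid and centrifugation, amines were measured by LC–triple-quadrupole MS in dynamic MRM mode against external calibration curves, with within-batch drift correction. Values give fold change over DMSO controls on the same plate, averaged across 2 biological replicates.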

Fold change of Putrescine concentration, inactive:
CN(C)c1cc(NC(=O)CNC(C)(C)C)c(O)c2c1C[C@H]1C[C@H]3[C@H](N(C)C)C(=O)C(C(N)=O)=C(O)[C@@]3(O)C(=O)C1=C2O [Tigecycline] (20 µM) 0.991, CCOC(=O)[N-]c1c[n+](N2CCOCC2)no1 [Molsidomine] (20 µM) 1.02, CCN(CC)CCOC(=O)C(Cc1cccc2ccccc12)CC1CCCO1 (centres undefined) [Nafronyl oxalate] (20 µM) 1, CCN(CC)CCOC(=O)C1(C2CCCCC2)CCCCC1 [Dicyclomine hydrochloride] (20 µM) 1.01, CC[C@H]1OC(=O)[C@H](C)[C@@H](O[C@H]2C[C@@](C)(OC)[C@@H](O)[C@H](C)O2)[C@H](C)[C@@H](O[C@@H]2O[C@H](C)C[C@H](N(C)C)[C@H]2O)[C@](C)(O)C[C@@H](C)C(=O)[C@H](C)[C@@H](O)[C@]1(C)O [Erythromycin] (20 µM) 0.936, NC(=O)NS(=O)(=O)c1ccc(N)cc1 [Sulfacarbamide] (20 µM) 1.02, O=c1[nH]cc(F)c(=O)[nH]1 [5-fluorouracil] (20 µM) 0.961, NC(=O)N/N=C/c1ccc([N+](=O)[O-])o1 [Nitrofural] (20 µM) 0.947, COC(=O)C1=C(C)NC(C)=C(C(=O)OC2CCCN(Cc3ccccc3)C2)C1c1cccc([N+](=O)[O-])c1 (centres undefined) [Benidipine hydrochloride] (20 µM) 1.02
